Source: PubChem BioAssay
HCV inhibitor = HCV inhibition | Huh7.5.1 HCVcc-Cre infection, luciferase reporter, 44 h | Potency, µM (series often up to 41.8 µM), hits mostly inhibitors | hit rate 3.4% among 340,000
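Infectious HCV cell culture screen: compound-treated cells (1,000/well, pre-plated 4 h) are infected with HCVcc-Cre at roughly 0.5 moi and grown 44 h. Infection is quantified by luciferase signal after 15 min substrate incubation at room temperature.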
SARS PLpro yeast = SARS-CoV PLP inhibition in yeast. S. cerevisiae expressing SARS-CoV PLpro, growth rescue. Potency, µM (titrated, usually from 32.9 µM), most hits filed as activators. hit rate 0.19% among 330,000. AID 485353; calls by dose curve; also: nearly all actives have a fitted effect of over 55% in size
Pf growth 48h = P. falciparum growth inhibition at 48 hours (one generation) | P. falciparum luciferase growth in erythrocytes, 48 h | Potency, µM (highest dose often 28.7 µM), actives largely listed as inhibitors | hit rate 5.9% among 310,000 | AID 504832
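Luciferase-expressing P. falciparum in infected erythrocytes (2% hematocrit, 0.1% parasitemia final) in RPMI 1640/0.5% Albumax were exposed to compound for 48 hours at 37 C, 5% CO2; growth read as luminescence.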
Pf growth 96h = P. falciparum growth inhibition at 96 hours. hit rate 6.9% among 320,000. P. falciparum luciferase reporter growth, 96 h. Potency, µM (doses to about 28.7 µM), actives largely listed as inhibitors
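P. falciparum expressing integrated firefly luciferase grown in erythrocytes (2% hematocrit, 0.05% parasitemia final) with compounds for 96 hours at 37 C, 5% CO2. Growth inhibition read as loss of luminescence after adding luciferase detection reagent.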
AMA1 RON2 block = AMA1-RON2 (P. falciparum) interaction inhibition; AlphaScreen AMA1-biotinylated RON2 peptide binding; Potency, µM (series often up to 58.2 µM), most hits filed as inhibitors; hit rate 0.2% among 360,000; AID 720542; also: nearly all actives have a fitted effect of over 45% in size
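AMA1 (3D7) with his tag at 25 nM final met compounds first, then biotinylated RON2 peptide at 25 nM; detection used donor plus acceptor beads, 10 µg/mL apiece, read by AlphaScreen after 30 min at room temperature.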
NS1 inh = inhibitors of influenza NS1 protein function; Potency, µM (titrated, usually from 46.1 µM); hit rate 0.4% among 270,000; AID 2326; calls by dose curve; also: actives are rising curves; nearly all actives have a fitted effect of over 50% in size
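S. cerevisiae expressing influenza A NS1, grown in glucose, washed, then diluted 1:100 into pH 6.0 -URA galactose medium with 23 nl compound. Growth recovery read as OD600; NS1-free strain serves as control.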
Each line names hits and unclear results; the compound was inactive in the other large screens. The list is not random: actives were taken first. Their share in the collection is about 12%. Unless noted, calls follow the shape of the dose curve; as a rule, active = well fitted curve in the direction sought with a large enough effect; inconclusive = small, poorly fitted or top-dose-only effect, or another doubt; inactive = no such curve, though single readings can be large; an effect the other way counts as inactive or inconclusive.

CC(=O)Nc1ccc2c(c1)C(=Nc1ccc(C(=O)O)cc1)c1ccccc1-2	none (no result: HCV inhibitor, SARS PLpro yeast, Pf growth 48h, Pf growth 96h, AMA1 RON2 block)
O=C(Nc1ccccc1)Nc1cc(OCC(F)(F)F)cc(OCC(F)(F)F)c1	HCV inhibitor 6.3µM, SARS PLpro yeast inconclusive, Pf growth 48h 2.6µM, Pf growth 96h 3.3µM
CCCCCc1ccc(OCCCC[n+]2ccc(C)cc2)c(CCCCC)c1	HCV inhibitor 6.3µM, Pf growth 48h 0.47µM
COc1ccc(C(=O)NCN2CCN(c3ccccc3)CC2)cc1OC	Pf growth 96h inconclusive (no result: NS1 inh)
CCOC(=O)C(C)Sc1nc2c(cnn2-c2ccc(C)cc2)c(=O)[nH]1 (centres undefined)	HCV inhibitor 11µM, Pf growth 96h inconclusive
COCCCNCCCOc1ccc(Cl)cc1Br	HCV inhibitor 13µM, Pf growth 48h inconclusive, Pf growth 96h inconclusive
O=C1N=C(C=c2ccc(=Cc3[nH]c(=O)[nH]c3O)cc2)C(=O)N1	NS1 inh inconclusive (no result: HCV inhibitor, AMA1 RON2 block)
COc1ccc(OC)c(N(CC(=O)NCCSCc2ccco2)S(=O)(=O)c2ccccc2)c1	Pf growth 48h inconclusive, Pf growth 96h inconclusive
CC(NC(=O)COC(=O)c1ccc[nH]c1=O)c1ccccc1 (centres undefined)	none (no result: Pf growth 48h, Pf growth 96h, NS1 inh)
CNc1nc(SCc2ccccc2Cl)nc2c1CCCC2	HCV inhibitor 7.08µM, Pf growth 48h 13.1µM, Pf growth 96h 14.7µM
O=C1C2C3c4ccccc4C(c4ccccc43)C2C(=O)N1Cc1ccccn1 (centres undefined)	Pf growth 96h inconclusive (no result: NS1 inh)
CNCCCOc1ccc(C(C)(C)c2ccccc2)cc1	Pf growth 96h 9.3µM (no result: HCV inhibitor, Pf growth 48h, AMA1 RON2 block)
CCOC(=O)Cc1cc(=O)c2cc(C)ccc2[nH]1	Pf growth 48h inconclusive, Pf growth 96h inconclusive
COCCCNCCOc1ccc(C(C)(C)c2ccccc2)cc1	HCV inhibitor 10µM, Pf growth 96h inconclusive
CCCC/C=C/C(NC(=O)CCc1ccccc1)c1ccccc1 (centres undefined)	Pf growth 48h inconclusive, Pf growth 96h 8.3µM
COC(=O)C[C@@H]1OC[C@H](CO)N1S(=O)(=O)c1ccc(C)cc1	none (no result: HCV inhibitor, SARS PLpro yeast, Pf growth 48h, Pf growth 96h, NS1 inh)
COCC(=O)O[C@]1(CCN(C)CCCc2nc3ccccc3[nH]2)CCc2cc(F)ccc2[C@@H]1C(C)C	HCV inhibitor inconclusive, Pf growth 48h 1.51µM, Pf growth 96h 2.39µM
CC1CN(CC(=O)Nc2cc(S(=O)(=O)N3CCCC3)ccc2Cl)CC(C)O1 (centres undefined)	Pf growth 96h inconclusive (no result: NS1 inh)
CC(=O)Nc1ccc(NC(=O)c2c(C)nn(Cc3ccccc3)c2Cl)cc1	none
COc1ccccc1CN(C)C(=O)COC(=O)c1cc(C)oc1C	Pf growth 48h inconclusive (no result: NS1 inh)
CC1(C)Cc2c(c(-c3ccco3)nc3sc4c(NCCO)ncnc4c23)CO1	HCV inhibitor 13µM, Pf growth 48h inconclusive, Pf growth 96h inconclusive (no result: NS1 inh)
Cc1cc(C)c2c(C)c(C(=O)NCc3ccncc3)oc2c1	HCV inhibitor 2µM, Pf growth 48h inconclusive
CC1(C(=O)N/N=C/c2c(F)c(F)c(F)c(F)c2F)CC1(Cl)Cl (centres undefined)	HCV inhibitor 11µM (no result: SARS PLpro yeast, Pf growth 48h, Pf growth 96h, NS1 inh)
O=C(Nc1ccc(F)cc1)Nc1nnc(-c2ccco2)s1	none (no result: NS1 inh)
COc1ccc2oc(C(=O)OC(C)C(=O)N3C(C)CCCC3C)c(C)c2c1 (centres undefined)	none (no result: Pf growth 48h, Pf growth 96h, NS1 inh)
CCn1nnc2cc(C(=O)Nc3cc(Cl)ccc3C)ccc21	none (no result: NS1 inh)
CC(C)Cc1nc(N2CCCCC2)c(C#N)c2c1CCC2	Pf growth 96h 10.4µM
c1cc[n+](CCCC[n+]2ccccc2)cc1	none
O=C(O)/C=C/c1ccc(S(=O)(=O)NCc2cccnc2)cc1	none
COCCNC(=O)NC1(C(F)(F)F)Oc2ccc(Cl)cc2O1 (centres undefined)	HCV inhibitor inconclusive, Pf growth 48h inconclusive
CCOC(=O)N1CCN(C(=O)Cn2ccc3c(OC)cccc3c2=O)CC1	Pf growth 96h inconclusive
CCOCCn1ccc2c(OCC(=O)NCc3ccccc3)cccc2c1=O	Pf growth 48h inconclusive (no result: NS1 inh)
O=C(CSc1nnc(-c2ccco2)c(-c2ccco2)n1)c1ccccc1	HCV inhibitor 2.82µM, Pf growth 96h inconclusive
CC(C(=O)c1c[nH]c2ccccc12)N1CCN(C(=O)c2ccco2)CC1 (centres undefined)	Pf growth 48h 1.9µM, Pf growth 96h 2.1µM
COCCn1c(SCC(=O)N2CCCC2)nnc1C(C)C	Pf growth 96h 5.2µM
COc1ccccc1CN(C)CC(=O)Nc1cccc(S(=O)(=O)N2CCCCC2)c1	HCV inhibitor inconclusive, Pf growth 48h 12µM, Pf growth 96h inconclusive (no result: NS1 inh)
Cc1ccccc1CN1CCNC(=O)C1CC(=O)NC1CCCCCCC1 (centres undefined)	Pf growth 48h inconclusive, Pf growth 96h 2.6µM
CCO[C@@H]1OC(C(=O)N2CCN(Cc3ccc4c(c3)OCO4)CC2)=C[C@H](c2coc3ccccc3c2=O)[C@H]1CCCO	Pf growth 48h inconclusive, Pf growth 96h inconclusive
Cc1oc(-c2cc(F)ccc2F)nc1CN1CCN(c2cnccn2)CC1	Pf growth 48h 13µM, Pf growth 96h inconclusive
O=C(CN1C(=O)NC2(CCc3ccccc32)C1=O)NCc1cccc(C(F)(F)F)c1 (centres undefined)	none (no result: Pf growth 48h, Pf growth 96h, NS1 inh)
C#CCOCCOCCOCCNc1nc(N2CCN(C(=O)Cn3cc(CC(C)O)nn3)CC2)nc(N2CCN(C(=O)[C@H](C)n3cc(CCCN=C(N)N)nn3)CC2)n1 (some centres undefined)	Pf growth 96h 12µM
COc1ccc(CN2CCN(Cc3ccco3)CC2)cc1OC	SARS PLpro yeast inconclusive, Pf growth 96h inconclusive, AMA1 RON2 block 17.8µM
CN(CC(=O)Nc1cccc(F)c1)CC(=O)Nc1cc(S(=O)(=O)N2CCOCC2)ccc1Cl	HCV inhibitor 11µM, Pf growth 48h inconclusive (no result: NS1 inh)
O=C(c1ccc(Cl)c(S(=O)(=O)N2CCCCC2)c1)N1CCCCC1	HCV inhibitor inconclusive
O=C(/C=C/c1ccc(S(=O)(=O)N2CCOCC2)cc1)NC(CO)C(O)c1ccc([N+](=O)[O-])cc1 (centres undefined)	none (no result: Pf growth 48h, Pf growth 96h, NS1 inh)
CCOc1ccc(N(CC(=O)NCCSCc2ccco2)S(=O)(=O)c2ccc(C)cc2)cc1	Pf growth 48h inconclusive, Pf growth 96h 8.3µM, NS1 inh inconclusive
Cc1nc2cc(N3CCN(C)CC3)c(NC(=O)Cc3ccccc3)cc2c(=O)n1Cc1ccccc1	Pf growth 48h 10.4µM
CCOC(=O)N1CCC(Nc2c(-c3ccc(C)c(C)c3)c(=O)c2=O)CC1	Pf growth 96h 0.522µM
